High-throughput results as filed in PubChem.
PLK1 PBD inh = blocks phosphopeptide binding to human PLK1 polo-box domain | P53350 | Plk1 PBD binding of FITC phosphopeptide, fluorescence polarization | Potency, µM, for the others: max response, negative = inhibition, usual class: inhibitors | actives 2.8% (n = 360,000) | AID 720504; further: potency means the concentration at half of the fitted maximal effect; series mostly up to about 57 µM; on the % scale 0 is the no-effect control and ±100 the full control effect; nearly all actives have a fitted effect of over 65% in size
BAZ2B block = blocks human BAZ2B | AlphaScreen BAZ2B-H3K14Ac peptide displacement | actives 4.4% (n = 360,000) | Q9UIF8 | Potency, µM (highest dose often 114 µM), without a hit: at the highest dose activity change, negative = inhibition, hits mostly inhibitors; further: potency means the concentration at half of the fitted maximal effect; on the % scale 0 is the no-effect control and ±100 the full control effect; nearly all actives have a fitted effect of over 60% in size
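In this displacement format the biotinylated H3(5-23) peptide acetylated at Lys14 serves as ligand at 50 nM, with BAZ2B at 50 nM in PBS pH 7.4 containing 0.01% Tween-20. Donor and acceptor beads are 10 ug/mL final.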
PI5P4K alpha inh = blocks human PI5P4K alpha kinase activity; PI5P4Kalpha enzyme, ADP-Glo luminescence, 60 min; active compounds read low; max response, %; actives 1.2% (n = 330,000); AID 652105; active means max response of -50% or lower; inconclusive means between -30% and -50%; inactive means -30% or higher; further: value at the top dose of about 77 µM; on the % scale 0 is the no-effect control and ±100 the full control effect
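qHTS, 1536-well: enzyme/substrate mix, compound by pin tool, 5 microM ATP final; RT 60 min; ADP-Glo reagents 1 (45 min) then 2 (30 min); luminescence.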
JMJD2A Tudor inh = JMJD2A Tudor domain (human) inhibition; O75164; Potency, µM (doses to about 114 µM), for inactives: at the highest dose activity change, negative = inhibition, usual class: inhibitors; actives 4.4% (n = 390,000); AlphaScreen JMJD2A-Tudor / H3K4me3 peptide binding; AID 504339; further: potency means the concentration at half of the fitted maximal effect; on the % scale 0 is the no-effect control and ±100 the full control effect; nearly all actives have a fitted effect of over 50% in size
Target sequence (O75164 whole entry, looked up, the tested form may be a part): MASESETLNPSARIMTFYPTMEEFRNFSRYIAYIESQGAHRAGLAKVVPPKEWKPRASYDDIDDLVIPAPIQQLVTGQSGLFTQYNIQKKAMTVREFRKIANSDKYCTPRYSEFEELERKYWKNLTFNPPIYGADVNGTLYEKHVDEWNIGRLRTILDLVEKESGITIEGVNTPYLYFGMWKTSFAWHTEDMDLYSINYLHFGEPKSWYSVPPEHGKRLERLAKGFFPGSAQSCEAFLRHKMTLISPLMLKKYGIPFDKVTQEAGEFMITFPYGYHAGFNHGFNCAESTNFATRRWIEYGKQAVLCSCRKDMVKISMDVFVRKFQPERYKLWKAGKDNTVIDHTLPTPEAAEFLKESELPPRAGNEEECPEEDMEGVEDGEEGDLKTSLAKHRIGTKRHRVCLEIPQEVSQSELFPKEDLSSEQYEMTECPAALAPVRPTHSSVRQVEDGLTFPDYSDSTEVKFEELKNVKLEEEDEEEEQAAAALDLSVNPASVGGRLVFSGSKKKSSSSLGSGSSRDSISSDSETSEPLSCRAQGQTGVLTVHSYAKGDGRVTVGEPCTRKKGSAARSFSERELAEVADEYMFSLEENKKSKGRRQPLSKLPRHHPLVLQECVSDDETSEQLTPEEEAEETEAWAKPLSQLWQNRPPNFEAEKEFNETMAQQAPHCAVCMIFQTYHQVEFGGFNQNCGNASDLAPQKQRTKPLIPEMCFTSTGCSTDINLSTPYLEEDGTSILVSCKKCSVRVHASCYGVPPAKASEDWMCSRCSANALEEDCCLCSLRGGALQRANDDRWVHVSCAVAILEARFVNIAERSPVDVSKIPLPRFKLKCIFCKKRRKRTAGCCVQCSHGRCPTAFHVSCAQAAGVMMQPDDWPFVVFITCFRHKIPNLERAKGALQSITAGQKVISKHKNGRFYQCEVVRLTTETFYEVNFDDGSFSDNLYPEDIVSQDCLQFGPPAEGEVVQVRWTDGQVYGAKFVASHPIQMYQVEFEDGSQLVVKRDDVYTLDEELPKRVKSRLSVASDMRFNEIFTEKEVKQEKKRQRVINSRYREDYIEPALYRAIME
G9a block = inhibitors of human histone lysine methyltransferase G9a | actives 8.8% (n = 350,000) | Potency, µM (top dose mostly 102 µM), inactives show top-dose activity, negative = inhibition, actives largely listed as inhibitors | G9a H3K9 monomethylation, AlphaScreen, 2 h | Q96KQ7 | AID 504332; further: potency means the concentration at half of the fitted maximal effect; on the % scale 0 is the no-effect control and ±100 the full control effect; nearly all actives have a fitted effect of over 75% in size
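G9a (20 nM) was preincubated 15 min with compound, then reacted 2 h at room temperature with 500 nM biotin-H3K9 peptide and 20 µM SAM. Monomethyl-H3K9 detected by AlphaScreen using anti-H3K9me1 antibody.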
HP1b binding inh = blocks HP1-beta chromodomain binding to methylated histone tails. Potency, µM (highest dose often 114 µM), without a hit: at the highest dose activity change, negative = inhibition, usual class: inhibitors. actives 0.56% (n = 390,000). AlphaScreen HP1-beta / biotin-H3K9me3 peptide binding. AID 540317; further: potency means the concentration at half of the fitted maximal effect; nearly all actives have a fitted effect of over 70% in size
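AlphaScreen: HP1-beta (50 nM) preformed 30 min with biotin-H3(1-18)K9me3 peptide (50 nM) in PBS pH 7.4, 0.01% Tween-20. Compound added for 30 min at RT, then streptavidin donor/nickel chelate acceptor beads (10 ug/mL) for 30 min.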
ADP-Glo interf = counter-screen for PI5P4K inhibitors: ADP-Glo detection interference, no enzyme. shares compounds with PI5P4K alpha inh. ADP-Glo detection counter-screen, luciferase luminescence, no enzyme. Potency, µM (titrated, usually from 76.9 µM), inactives show at the top dose activity change, negative = inhibition, actives largely listed as inhibitors. 1,100 tested, under 10 active. AID 743285
* marks the source's active call; other numbers are inactive results; ? = inconclusive; / = no result given; [ ] = remark or other dose. An excerpt weighted towards active compounds, which were near 12% of everything screened. Unless noted, the call rests on the fitted dose curve; in most records, active means well fitted curve in the direction sought with a large enough effect; inconclusive means small, poorly fitted or top-dose-only effect, or another doubt; inactive means no such curve, though single readings can be large; an effect the other way counts as inactive or inconclusive.

SMILES | PLK1 PBD inh | BAZ2B block | PI5P4K alpha inh | JMJD2A Tudor inh | G9a block | HP1b binding inh | ADP-Glo interf
Cc1cc(-c2csc(N)n2)c(C)n1C | -29% | 50µM* | -60* | ? | 10µM* | -22% | -6%
Cc1ccccc1N(CC(=O)N1CCc2ccccc2C1)S(C)(=O)=O | 2% | 9% | 1 | -2% | 12% | 39% | /
Cc1c2cnn(CC(=O)Nc3c(F)c(F)cc(F)c3F)c(=O)c2c(C)n1Cc1ccccc1F | ? | 56µM* | -56* | ? | ? | -16% | 4%
O[C@@H]1CN(C2CCCCC2)CC[C@H]1N1CCN(CCc2ccccc2)CC1 | -19% | 0% | 0 | -12% | / | 9% | /
COc1cccc(C(=O)Nc2cccc(C(=O)NC3=NN(c4c(Cl)cc(Cl)cc4Cl)C(=O)C3)c2)c1 | ? | 2% | -58* | -21% | 30%[59 µM] | -7% | 3%
Cc1ccc(CNC(=O)CCCn2c(=O)c3ccccc3n(CC(=O)Nc3ccc(C)c(C)c3)c2=O)cc1 | / | -2% | / | -2% | -3%[59 µM] | 35% | /
CCC1=Nc2cc(C(=O)O)ccc2Sc2ccccc21 | -19% | -8% | -57* | -19% | -22% | 41% | -2%
CSCCOC(=O)c1[nH]c2c(c1C)C(=O)CC(c1ccco1)C2 (stereo not drawn) | -29% | 45µM* | -66* | 35µM* | 22µM* | ? | 5%
Cc1ccc2cc(/C=N/NC(=O)c3ccc(F)cc3)c(Cl)nc2c1 | -12% | -8% | 1 | -20% | 67%[59 µM] | 13% | /
C[C@@H]1C=C(C(=O)NCc2nc3ccccc3[nH]2)O[C@H](OCCCCO)C1 | -9% | / | -27 | ? | / | 14% | -3%
CCOC(=O)c1ccc(NC2=CC(c3ccc(O)c(OCC)c3)N(c3ccc(C(=O)OCC)cc3)C2=O)cc1 (stereo not drawn) | / | -16% | / | -9% | -2%[59 µM] | 12% | /
Nc1ncn(C2C[C@H](O)[C@@H](CO)O2)c(=O)n1 (stereo partly drawn) | / | / | / | / | 28%[59 µM] | / | /
O=C(NCc1ccc2c(c1)OCO2)c1cc2ncc(Br)cn2n1 | -17% | ? | -65* | ? | -39%[59 µM] | 4% | -4%
CCCCC1=CC2=C(c3ccco3)C(=O)C(C)(OC(=O)c3ccc(OC)cc3)C(=O)C2=CN1Cc1ccccc1 (stereo not drawn) | -27% | ? | -71* | ? | -39%[59 µM] | 15% | -2%
COC(=O)c1[nH]cnc1C(=O)c1ccccc1 | -1% | 8% | -61* | -4% | 26%[2.33 µM] | 31% | 2%
CCOc1ccc(-c2ccc(SC)nn2)cc1 | -2% | -22% | -50* | 7% | -1% | 31% | 16µM*
COc1ccc(C(C)=O)cc1CN1C(=O)C(C)ON=C1c1cccc(C(F)(F)F)c1 (stereo not drawn) | 3% | / | 7 | / | / | / | /
O=C(/C=C/c1ccc2c(c1)OCO2)Nc1nc(-c2ccccc2)cs1 | -10% | 9% | -3 | -17% | -9%[59 µM] | 31% | /
COc1ccccc1N1CCN(C(=O)c2ccc(C(C)(C)C)cc2)CC1 | 2.7µM* | -4% | -62* | 3.2µM* | 12%[59 µM] | -25% | -6%
CC(=O)N1CCN(S(=O)(=O)c2cccc(C(=O)Nc3ccc(F)c(F)c3)c2)CC1 | -8% | 1% | -19 | -1% | -15% | 4% | -1%
Cc1nc(NC(=O)c2ccccc2)sc1-c1cc(C(=O)N2CCOCC2)nn1Cc1ccccc1 | -12% | / | -55* | / | / | / | -2%
CC(C)c1ccc(NC(=O)C2CCCN2S(=O)(=O)c2ccc3nc(-c4ccccc4)[nH]c3c2)cc1 (stereo not drawn) | / | ? | / | 0% | 1%[59 µM] | 12% | /
O=C(NCc1ccco1)c1ccc(S(=O)(=O)N2CCOCC2)cc1 | ? | 79µM* | -53* | ? | 13µM* | ? | 0%
O=c1cc(C(O)C[N+](=O)[O-])occ1OCc1ccccc1 (stereo not drawn) | ? | / | 0 | -6% | / | 21% | /
COc1ccccc1CNc1nc(Nc2cccc(-c3cnco3)c2)c2sccc2n1 | -4% | / | / | / | / | / | -3%
SMILES | PLK1 PBD inh | BAZ2B block | PI5P4K alpha inh | JMJD2A Tudor inh | G9a block | HP1b binding inh | ADP-Glo interf
COc1ccc(C(CC(=O)N2CCCCC2)c2c(OC)cc(OC)c3c(-c4ccccc4)cc(=O)oc23)cc1 (stereo not drawn) | ? | 45µM* | -81* | 50µM* | -2%[12.7 µM] | -17% | 5%
CCOc1ccc(NC(=O)CCS(=O)(=O)c2ccc3c(c2)n(C)c(=O)c(=O)n3C)cc1 | / | 3% | / | -19% | 12%[59 µM] | 24% | /
COc1cc(/C=N\Nc2nc3ccccc3[nH]2)cc(OC)c1OC | -8% | ? | -9 | -9%[57.1 µM] | / | 14% | /
O=S(=O)(Nc1ccc(Cl)cc1)c1ccc(N2CCOCC2)c(NC(=S)NCCN2CCOCC2)c1 | 1.7µM* | ? | -83* | 79µM* | 4.5µM* | ? | -8%
CCN(CC(=O)N1CCC(C(N)=O)CC1)S(=O)(=O)c1cc(Cl)ccc1Cl | ? | / | -52* | -18% | / | 0%[57 µM] | 4%
Cc1ccc(CSc2nnc(-c3cccc(S(=O)(=O)N4CCOCC4)c3)n2C2CCCC2)cc1 | -6% | -9% | 8 | -22% | 5%[59 µM] | ? | /
CS(=O)(=O)c1ccc(C(=O)N2CCN(C(=O)c3ccco3)CC2)cc1 | 0% | -3% | -1 | 5% | -26% | 30% | /
COc1ccccc1CNc1nc(NCCOc2ccccc2)c2sccc2n1 | -6% | / | / | / | / | / | -6%
COc1ccc(C(CNC(=O)c2cccc([N+](=O)[O-])c2)N2CCOCC2)cc1 (stereo not drawn) | / | -11% | / | -27% | 5%[59 µM] | 30% | /
Cc1cc(N2C(=O)C(O)=C(C(=O)c3ccco3)C2c2ccc(O)cc2)no1 (stereo not drawn) | -11% | 6% | -11 | ? | 17%[12.7 µM] | 19% | /
CCc1ccc(NC(=O)CCc2nc3sc4c(c3c(=O)[nH]2)CCCC4)cc1 | -5% | -37% | ? | -30% | -34% | 30% | /
COc1ccc(CN2C(=NC(=O)c3ccccc3)SC3CS(=O)(=O)CC32)cc1 (stereo not drawn) | -17% | ? | 9 | -26% | / | 6% | /
CCOc1cccc(NC(=O)CSc2sc3c(O)cc(=O)[nH]c3c2C#N)c1 | -25% | -27% | -60* | -15% | ? | 13% | 1%
O=[N+]([O-])c1ccc(-n2nnnc2-c2ccccc2)c([N+](=O)[O-])c1 | -24% | -35% | 1 | ? | -6%[59 µM] | -1% | /
O=C(NCc1ccccc1)C(c1ccccc1)n1c(=O)c(-c2ccco2)nc2ccccc21 (stereo not drawn) | ? | / | -64* | / | / | / | -4%
CC(C)=C1C(=O)NN(c2ccc(F)c(Cl)c2)C1=O | -14% | ? | / | -29% | / | 1% | /
Cc1csc(NC(=O)C2COc3ccccc3O2)n1 (stereo not drawn) | -1% | -2% | 5 | 2% | ? | 19% | /
Cc1cccc2cc(CN(Cc3cccnc3)C(=S)NCCCN(C)C)c(=O)[nH]c12 | 9.5µM* | ? | -53* | 13µM* | ? | -2% | -3%
